Inconclusive results are not listed. Activity calls are given as the source filed them. Unless noted, calls come from the whole dose curve; as a rule, active = well fitted curve in the direction sought with a large enough effect in the repeat runs; inconclusive = weak or mixed curves; inactive = no such curve, though single readings can be large; an effect the other way counts as inactive or inconclusive.
Key:
[1] = A CellTox Green Cytotoxicity Assay to monitor cytotoxicity in HEK293 cells - 8 hour (AID 1224884); note: nearly all actives have a fitted effect of over 35% in size; note: potency is the fitted concentration of half-maximal effect
Summary of the method: (§1)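 HEK293 cells, 600/well, were preincubated 5 hours and then exposed to compounds at 37 C for up to 40 hours. A cell-impermeant cyanine dye staining dead-cell DNA was read by fluorescence at 0, 8, 16, 24, 32 and 40 h time points.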

[2] = qHTS RealTime-Glo MT Cell Viability Assay in HEK293 cells - 24 hour (AID 1224886); note: nearly all actives have a fitted effect of over 50% in size; note: potency is the fitted concentration of half-maximal effect
Summary of the method: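 HEK293 cells seeded with NanoLuc/prosubstrate reagent, rested 5 h at 37 C, then dosed and kept at 37 C up to 40 h. Nonlytic real-time luminescence from viable cells read at 0, 8, 16, 24, 32 and 40 h.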

[3] = qHTS RealTime-Glo MT Cell Viability Assay in HepG2 cells - 0 hour (AID 1224889); note: nearly all actives have a fitted effect of over 50% in size
Summary of the method: (§2)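 HepG2 cells (600/well) were dispensed with RealTime-Glo reagents, incubated 5 h at 37 °C, then treated with compounds in DMSO for up to 40 h. Nonlytic NanoLuc luminescence reflecting viable cells was read at each stated time point.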

[4] = A CellTox Green Cytotoxicity Assay to monitor cytotoxicity in HepG2 cells - 8 hour (AID 1224890); note: nearly all actives have a fitted effect of over 45% in size; note: potency is the fitted concentration of half-maximal effect
Summary of the method: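 HepG2 cells, 600/well, preincubated 5 h with CellTox Green dye, then exposed to Tox21 compounds in DMSO at 37 C for up to 40 h. Dead-cell DNA fluorescence read at the indicated time point.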

[5] = qHTS assay to identify small molecule antagonists of the androgen receptor (AR) signaling pathway using the MDA cell line in the presence of 0.5 nM R1881 - cell viability counter screen (AID 1259242); note: nearly all actives have a fitted effect of over 45% in size; note: potency is the fitted concentration of half-maximal effect
Summary of the method: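 MDA-kb2 cells (MMTV-luciferase, AR/GR responsive) were treated with compounds plus 0.5 nM R1881 (final) for 16 hr at 37C, 0% CO2. Viability was then read in the same wells as live-cell protease fluorescence (CellTiter-Fluor, 30 min).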

[6] = target: Androgen receptor (Homo sapiens) (UniProt P10275); experiment: qHTS assay to identify small molecule antagonists of the androgen receptor (AR) signaling pathway using the MDA cell line in the presence of 0.5 nM R1881 (AID 1259243); note: potency is the fitted concentration of half-maximal effect; nearly all actives have a fitted effect of over 50% in size
Sequence of Androgen receptor (Homo sapiens) (P10275 whole entry, looked up): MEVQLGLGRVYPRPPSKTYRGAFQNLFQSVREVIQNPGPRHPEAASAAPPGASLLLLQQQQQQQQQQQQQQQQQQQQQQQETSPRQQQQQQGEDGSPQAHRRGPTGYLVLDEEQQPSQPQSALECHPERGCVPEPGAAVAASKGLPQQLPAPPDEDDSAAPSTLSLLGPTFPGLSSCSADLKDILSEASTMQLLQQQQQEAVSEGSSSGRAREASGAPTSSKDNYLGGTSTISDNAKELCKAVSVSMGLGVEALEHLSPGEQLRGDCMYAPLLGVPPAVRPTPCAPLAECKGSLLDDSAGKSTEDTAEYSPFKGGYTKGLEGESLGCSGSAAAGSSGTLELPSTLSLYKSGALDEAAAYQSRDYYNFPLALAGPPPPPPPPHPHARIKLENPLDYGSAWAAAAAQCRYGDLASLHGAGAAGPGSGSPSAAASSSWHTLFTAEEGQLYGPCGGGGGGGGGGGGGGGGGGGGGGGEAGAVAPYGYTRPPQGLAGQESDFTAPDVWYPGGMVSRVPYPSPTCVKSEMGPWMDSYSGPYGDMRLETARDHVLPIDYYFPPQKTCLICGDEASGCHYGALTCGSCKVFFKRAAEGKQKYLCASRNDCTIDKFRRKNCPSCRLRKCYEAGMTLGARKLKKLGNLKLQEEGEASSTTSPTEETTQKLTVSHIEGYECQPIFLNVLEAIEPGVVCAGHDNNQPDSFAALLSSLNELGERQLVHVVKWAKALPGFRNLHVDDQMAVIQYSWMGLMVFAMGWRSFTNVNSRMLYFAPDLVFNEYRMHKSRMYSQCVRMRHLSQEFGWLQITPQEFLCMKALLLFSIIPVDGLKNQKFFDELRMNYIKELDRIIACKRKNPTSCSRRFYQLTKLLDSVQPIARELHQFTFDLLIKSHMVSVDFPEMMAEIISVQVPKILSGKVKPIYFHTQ
Summary of the method: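 MDA-kb2 cells (MMTV-luciferase, responsive to AR and GR) at 3,000/well, rested 5 h at 37C, 0% CO2, then given compounds plus 0.5 nM R1881 (final) for 16 hr. Luciferase read with ONE-Glo after 30 min at room temperature.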

[7] = qHTS assay to identify small molecule agonists of the sonic hedgehog signaling (Shh) pathway - cell viability counter screen (AID 1259366); note: nearly all actives have a fitted effect of over 50% in size; note: potency is the fitted concentration of half-maximal effect
Summary of the method: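 Viability measured fluorometrically (CellTiter-Fluor, 1hr, 37C) in 3T3 Gli1-Luc reporter cells after 23hr compound exposure within a 24hr incubation at 37C/5% CO2.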

[8] = qHTS assay to identify small molecule antagonists of the sonic hedgehog signaling (Shh) pathway - cell viability counter screen (AID 1259367); note: nearly all actives have a fitted effect of over 55% in size; note: potency is the fitted concentration of half-maximal effect
Summary of the method: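 Using CellTiter-Fluor, viability of Gli1-Luc reporter 3T3 cells is read by fluorescence in the wells used for the Shh luciferase assay. Treatment lasts 23 hr with conditioned medium, then reagent 1 hr at 37C.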

[9] = qHTS assay to identify small molecule agonists of the sonic hedgehog signaling (Shh) pathway (AID 1259368; calls by dose curve;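 note: NIH/3T3-derived 3T3Gli1-Luc cells carrying a stable Gli1-driven firefly luciferase reporter; series mostly up to about 92 µM; nearly all actives have a fitted effect of over 15% in size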)
Summary of the method: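 NIH/3T3-derived 3T3Gli1-Luc cells with stably integrated Gli1-driven firefly luciferase, 2,000 cells/well, compounds added after 4 hr. Incubated 24 hr at 37C, 5% CO2; luminescence read after 30 min with luciferase reagent at room temperature.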

[10] = A CellTox Green Cytotoxicity Assay to monitor cytotoxicity in HEK293 cells - 16 hour (AID 1224888); note: nearly all actives have a fitted effect of over 35% in size; note: potency is the fitted concentration of half-maximal effect
Summary of the method: as §1

[11] = qHTS assay to identify small molecule antagonists of the estrogen receptor alpha (ER-alpha) signaling pathway using the BG1 cell line in the presence of 0.1 nM 17-beta-estradiol - cell viability counter screen (AID 1259241); note: nearly all actives have a fitted effect of over 40% in size
Summary of the method: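 The cell line endogenously expresses full-length ER-alpha and carries four EREs driving luciferase. Cells are cultured 5 days hormone-free, treated 22 hr with compounds and 0.1 nM estradiol, then viability is read by fluorescence.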

[12] = target: Estrogen receptor (Homo sapiens) (UniProt P03372); experiment: qHTS assay to identify small molecule antagonists of the estrogen receptor alpha (ER-alpha) signaling pathway using the BG1 cell line in the presence of 0.1 nM 17-beta-estradiol (AID 1259244); note: nearly all actives have a fitted effect of over 50% in size; note: potency is the fitted concentration of half-maximal effect
Sequence of Estrogen receptor (Homo sapiens) (P03372 whole entry, looked up): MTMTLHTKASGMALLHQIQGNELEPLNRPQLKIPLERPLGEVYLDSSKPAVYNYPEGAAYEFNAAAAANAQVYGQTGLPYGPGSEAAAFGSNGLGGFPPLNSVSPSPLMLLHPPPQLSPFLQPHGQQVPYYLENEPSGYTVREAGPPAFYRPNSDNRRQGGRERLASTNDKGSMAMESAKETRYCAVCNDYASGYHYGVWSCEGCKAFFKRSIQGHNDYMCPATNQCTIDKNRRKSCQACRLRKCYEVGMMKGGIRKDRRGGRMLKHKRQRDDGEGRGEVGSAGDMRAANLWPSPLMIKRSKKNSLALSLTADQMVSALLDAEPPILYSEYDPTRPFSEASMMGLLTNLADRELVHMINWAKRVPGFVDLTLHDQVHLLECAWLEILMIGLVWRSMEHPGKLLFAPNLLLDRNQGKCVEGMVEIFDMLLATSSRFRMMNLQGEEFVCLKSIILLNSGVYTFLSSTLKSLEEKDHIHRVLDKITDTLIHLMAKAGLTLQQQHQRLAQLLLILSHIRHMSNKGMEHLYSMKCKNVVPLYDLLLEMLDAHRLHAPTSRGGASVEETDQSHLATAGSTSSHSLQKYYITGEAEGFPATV
Summary of the method: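 VM7Luc4E2 cells (endogenous full-length ER-alpha, 4×ERE-luciferase), kept 5 days in phenol red-free, charcoal-stripped FBS medium; 4,000 cells/well. Compounds added with 0.1 nM (final) 17beta-estradiol, 22 hr at 37C; luminescence read with ONE-Glo after 30 min.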

[13] = qHTS assay to identify small molecule HDAC inhibitors (AID 1259364); note: nearly all actives have a fitted effect of over 45% in size; note: potency is the fitted concentration of half-maximal effect
Summary of the method: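 Wild-type HCT-116 cells, plated overnight at 37 C, exposed to compounds 2 hr at 37 C; luminogenic HDAC-Glo substrate then added 30 min at room temperature. Luminescence reports relative endogenous class I/II HDAC activity.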

[14] = qHTS assay to identify small molecule HDAC inhibitors - cell viability counter screen (AID 1259365)
Summary of the method: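 Viability readout: CellTiter-Glo luminescence. Wild-type HCT-116 cells, 2hr compound treatment following overnight attachment at 37 C.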

[15] = qHTS assay to identify small molecule antagonists of the sonic hedgehog signaling (Shh) pathway (AID 1259369; calls by dose curve; note: nearly all actives have a fitted effect of over 45% in size; note: potency is the fitted concentration of half-maximal effect)
Summary of the method: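 NIH/3T3-derived Gli1-Luc reporter cells plated 4 h, dosed with compound, then stimulated with conditioned medium for 24 h at 37 C. Firefly luciferase luminescence read after 30 min with detection reagent at room temperature.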

[16] = qHTS RealTime-Glo MT Cell Viability Assay in HEK293 cells - 8 hour (AID 1224887); note: nearly all actives have a fitted effect of over 50% in size; note: potency is the fitted concentration of half-maximal effect
Summary of the method: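 600 cells/well were plated with the nonlytic NanoLuc/prosubstrate reagent, pre-incubated 5 h, then given 23 nL of compound in DMSO. Incubation at 37 C for 40 h, with luminescence from viable-cell-reduced substrate read repeatedly from 0 h.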

[17] = target: Estrogen receptor beta (Homo sapiens) (UniProt Q92731); experiment: qHTS assay to identify small molecule agonists of the estrogen receptor beta (ER-beta) signaling pathway (AID 1259377; active = well fitted activation curve with a large enough effect in the signal ratio in the repeat runs, not every such curve was filed as active; the % refers to the signal ratio)
Sequence of Estrogen receptor beta (Homo sapiens) (Q92731 whole entry, looked up): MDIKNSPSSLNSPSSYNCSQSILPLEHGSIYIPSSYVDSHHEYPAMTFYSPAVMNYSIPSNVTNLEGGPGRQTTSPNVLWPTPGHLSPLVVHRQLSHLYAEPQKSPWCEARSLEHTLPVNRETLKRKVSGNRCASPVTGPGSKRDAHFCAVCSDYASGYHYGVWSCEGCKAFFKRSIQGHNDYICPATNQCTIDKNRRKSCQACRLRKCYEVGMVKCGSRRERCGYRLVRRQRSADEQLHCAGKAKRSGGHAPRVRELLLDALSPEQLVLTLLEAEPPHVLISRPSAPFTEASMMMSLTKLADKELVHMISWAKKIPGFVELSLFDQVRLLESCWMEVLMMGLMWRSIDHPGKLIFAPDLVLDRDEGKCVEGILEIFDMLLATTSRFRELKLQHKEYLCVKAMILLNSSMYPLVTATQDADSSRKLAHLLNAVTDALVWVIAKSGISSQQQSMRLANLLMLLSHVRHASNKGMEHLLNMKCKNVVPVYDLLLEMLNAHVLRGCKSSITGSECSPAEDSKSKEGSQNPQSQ
Summary of the method: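 A UAS-controlled beta-lactamase reporter in ER-beta-UAS-bla HEK293T cells reports receptor activation. Compounds act for 16 hr at 37C in 2% charcoal-stripped serum, and a FRET substrate is read by fluorescence after 2 hours.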

[18] = target: Estrogen receptor beta (Homo sapiens) (UniProt Q92731); experiment: qHTS assay to identify small molecule antagonists of the estrogen receptor beta (ER-beta) signaling pathway (AID 1259378; active = well fitted inhibition curve with a large enough effect in the signal ratio in the repeat runs, not every such curve was filed as active; the % refers to the signal ratio; note: potency is the fitted concentration of half-maximal effect)
Summary of the method: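 Antagonist mode: compounds added to beta-lactamase reporter HEK293T ER-beta-UAS cells stimulated with E2 (1nM final), 16 hr at 37C. LiveBLAzer B/G FRET substrate, 2 hours room temperature, fluorescence read-out.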

[19] = qHTS assay to identify small molecule phospholipidosis (PLD) inducers (AID 1259344; active = well fitted curve in the direction sought with a large enough effect; an effect the other way counts as inactive or inconclusive)
Summary of the method: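 Fluorescent phospholipid staining (LipidTOX Red) measured by automated microscopy in fixed HepG2 cells after 24 h treatment; nuclei counterstained with Hoechst 33342; amiodarone as reference inducer.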

[20] = qHTS RealTime-Glo MT Cell Viability Assay in HepG2 cells - 16 hour (AID 1224885); note: nearly all actives have a fitted effect of over 50% in size
Summary of the method: as §2

Measured: Potency

N#Cc1nc(Cl)c(Cl)c(Cl)c1Cl
active: [2] 1.95 µM | [5] 54.5 µM | [6] 4.86 µM | [7] 5.45 µM | [8] 10.9 µM
inactive: [1] | [3] | [4] | [9]

C1CCSC1
not listed: [2] | [6] | [16] | [17] | [18] | [19] | [20]
inactive: all other assays above

Nc1cc([N+](=O)[O-])ccc1Cl
not listed: [6] | [12] | [13] | [19] | [20]
inactive: all other assays above

CN1CCN(CCCN2c3ccccc3Sc3ccc(C(F)(F)F)cc32)CC1
active: [1] 23.9 µM | [2] 23.9 µM | [16] 23.9 µM | [10] 23.9 µM | [7] 26.6 µM | [15] 10.6 µM
inactive: [11] | [13] | [14] | [8] | [9]

CC/C(=C(/c1ccc(O)cc1)c1ccc(OCCN(C)C)cc1)c1ccccc1
inactive: [3] | [11] | [13] | [9]
active: [1] 28.8 µM | [2] 10.2 µM | [16] 14.4 µM | [10] 28.8 µM | [4] 32.3 µM | [5] 40.3 µM | [6] 32 µM | [7] 18 µM | [8] 18 µM | [15] 14.3 µM

[Cl][Eu]([Cl])[Cl]
active: [15] 7.7 µM
not listed: [6] | [7] | [8] | [17] | [18] | [19] | [20]
inactive: all other assays above

O=C(CCN1CCC(c2ccccc2)C1)c1ccc2c(c1)OCCO2 (configuration not stated)
active: [7] 33.5 µM | [15] 18.8 µM
not listed: [2] | [5] | [6] | [8] | [13] | [17] | [20]
inactive: all other assays above

O=C1CCCCCCCCCCCCCC1
active: [10] 43.6 µM
not listed: [1] | [6] | [12] | [19]
inactive: all other assays above

CCCCCc1ccc(O)cc1
inactive: [20] | [3] | [11] | [5] | [12] | [14] | [9] | [18]
active: [16] 21.9 µM | [10] 38.9 µM

CC1(C)C[C@@H]1C(=O)N/C(=C\CCCCSC[C@H](N)C(=O)O)C(=O)O
inactive: [19]

C=C1[C@H](CO)[C@@H](O)C[C@@H]1n1cnc2c(=O)[nH]c(N)nc21
inactive: [19]

CCCCCCCCCCCCN1CCCC1=O
active: [18] 48.6 µM
inactive: [3] | [11] | [5] | [12] | [14] | [8] | [9] | [15]

CCC(C)(C)c1ccc(CC(C)CN2C[C@@H](C)O[C@@H](C)C2)cc1 (some centres not stated)
active: [10] 23.9 µM
not listed: [1] | [4] | [6] | [15] | [17] | [18] | [20]
inactive: all other assays above

CCCCCCCCCC[N+](C)(CCCCCCCCCC)CCC[Si](OC)(OC)OC
active: [2] 24.5 µM | [16] 19.5 µM | [4] 43.6 µM
inactive: [3] | [11] | [12] | [13] | [9] | [17] | [18]

Oc1ccc(Cl)cc1C1CCCC1
active: [16] 27.5 µM | [4] 49 µM
inactive: [20] | [3] | [11] | [5] | [12] | [13] | [14] | [7] | [8] | [9]

CC(C)(COP(=O)(O)OP(=O)(O)OC[C@H]1O[C@@H](n2cnc3c(N)ncnc32)[C@H](O)[C@@H]1OP(=O)(O)O)C(O)C(=O)NCCC(=O)NCCS (some centres not stated)
inactive: [19]

CC1(C)CCC(NC(=O)[C@@H](N)CCC(=O)O)CC1
inactive: [19]

CCCCC/C=C\C=C\C(=O)OCC
inactive: [1] | [3] | [4] | [11] | [5] | [12] | [13] | [14] | [9] | [18]

O=C(Nc1ccccc1)c1cc(Cl)ccc1O
inactive: [20] | [16] | [10] | [3] | [4] | [14] | [9]
active: [5] 17.2 µM | [12] 12.2 µM | [13] 0.686 µM | [8] 54.5 µM | [15] 15.4 µM

C=C1C(CCl)(CCl)C2(Cl)C(Cl)C(Cl)C1(Cl)C2(Cl)Cl (configuration not stated)
inactive: [3] | [4] | [11] | [5] | [19] | [14] | [8] | [9]
active: [16] 43.1 µM | [6] 48 µM | [18] 27 µM

CN1CCN(c2ccccc2/C=C2\SCCN(c3ccc(Cl)c(Cl)c3)C2=O)CC1
active: [2] 12.3 µM | [16] 12.3 µM | [10] 49 µM | [5] 48.6 µM | [7] 27.3 µM | [8] 54.5 µM | [15] 5.45 µM
inactive: [3] | [11] | [12] | [13] | [9]
